Among all 5,500 compounds or so, about 2,000 (36%) were called active. Inconclusive results (about 18%) are left out. Rule as the data show it: active = normalized growth mostly below about 0.91 (no sharp cut-off); inconclusive = no clear call, values can overlap the other calls; inactive = mostly above about 0.92. The list shows a part of the results.
Experiment: chemical genetic growth profiling, strain panel (AID 1159580);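 also: tested at 20 µM; growth read once vehicle control cultures reached saturation at 30 °C; 1 = growth at the plate median or of vehicle wells; lower values mean less growth of the strain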
Conditions: S. cerevisiae deletion strains, growth OD

Measured: normalized growth

CCOc1ccc(NC(=O)CC(C)O)cc1 (centres undefined)
inactive: locus YHR030C, strain SLT2, active compounds read low 1.02 | locus YHR079C, strain IRE1, active compounds read low 1.02 | locus YJL095W, strain BCK1, active compounds read low 1.02 | locus YJR066W, strain TOR1, active compounds read low 0.94 | locus YLR113W, strain HOG1, active compounds read low 1.06 | locus YNL183C, strain NPR1, active compounds read low 0.939 | locus YOR231W, strain MKK1, active compounds read low 1.01 | locus YPL256C, strain CLN2, active compounds read low 1.01

O=C(Cc1ccccc1)NO
inactive: locus YAL021C, strain ccr4, active compounds read low 0.981 | locus YAL026C, strain drs2, active compounds read low 0.983 | locus YAL030W, strain snc1, active compounds read low 0.995 | locus YBL061C, strain skt5, active compounds read low 0.957 | locus YBR009C, strain hhf1, active compounds read low 0.993 | locus YBR023C, strain chs3, active compounds read low 0.978 | locus YBR171W, strain sec66, active compounds read low 0.96 | locus YBR231C, strain swc5, active compounds read low 0.974 | locus YBR279W, strain paf1, active compounds read low 0.976 | locus YCL011C, strain gbp2, active compounds read low 0.978 | locus YCL016C, strain dcc1, active compounds read low 0.96 | locus YCL061C, strain MRC1, active compounds read low 0.975 | locus YCL069W, strain vba3, active compounds read low 0.979 | locus YCR088W, strain abp1, active compounds read low 0.978 | locus YDL005C, strain med2, active compounds read low 0.956 | locus YDL040C, strain nat1, active compounds read low 0.975 | locus YDR001C, strain nth1, active compounds read low 0.972 | locus YDR069C, strain doa4, active compounds read low 0.953 | locus YDR137W, strain rgp1, active compounds read low 0.976 | locus YDR159W, strain sac3, active compounds read low 0.964 | locus YDR195W, strain ref2 0.953 | locus YDR297W, strain sur2, active compounds read low 0.987 | locus YDR334W, strain swr1, active compounds read low 1.01 | locus YDR335W, strain msn5, active compounds read low 0.982 | locus YDR392W, strain spt3, active compounds read low 0.993 | locus YEL003W, strain gim4, active compounds read low 0.974 | locus YEL037C, strain rad23, active compounds read low 0.962 | locus YEL061C, strain CIN8 (second series), active compounds read low 0.989 | locus YER015W, strain faa2, active compounds read low 0.98 | locus YER016W, strain bim1, active compounds read low 0.982 | locus YER111C, strain swi4, active compounds read low 0.985 | locus YER155C, strain BEM2 (second series), active compounds read low 0.925 | locus YFR010W, strain ubp6, active compounds read low 0.983 | locus YGL167C, strain pmr1, active compounds read low 0.969 | locus YGL173C, strain kem1, active compounds read low 0.979 | locus YGL227W, strain vid30, active compounds read low 0.961 | locus YGL240W, strain doc1, active compounds read low 0.995 | locus YGL253W, strain hxk2, active compounds read low 0.962 | locus YHR013C, strain ard1, active compounds read low 0.944 | locus YHR027C, strain rpn1, active compounds read low 0.974 | locus YHR142W, strain chs7, active compounds read low 0.917 | locus YJL092W, strain hpr5, active compounds read low 0.99 | locus YJL095W, strain BCK1 (second series), active compounds read low 0.96 | locus YJL115W, strain asf1, active compounds read low 0.961 | locus YJL129C, strain trk1, active compounds read low 0.954 | locus YJL154C, strain vps35, active compounds read low 0.989 | locus YJL164C, strain tpk1, active compounds read low 0.977 | locus YJL166W, strain qcr8, active compounds read low 0.966 | locus YKL160W, strain elf1, active compounds read low 0.944 | locus YKR026C, strain gcn3, active compounds read low 0.973 | locus YKR091W, strain srl3, active compounds read low 0.973 | locus YLL001W, strain dnm1, active compounds read low 0.98 | locus YLL026W, active compounds read low 0.97 | locus YLL041C, strain sdh2, active compounds read low 0.976 | locus YLR027C, strain aat2, active compounds read low 0.973 | locus YLR221C, strain rsa3, active compounds read low 0.992 | locus YLR258W, strain gsy2, active compounds read low 0.973 | locus YLR262C, strain YPT6 (second series), active compounds read low 0.978 | locus YLR320W, strain mms22, active compounds read low 0.952 | locus YLR342W, strain FKS1, active compounds read low 0.98 | locus YLR357W, strain rsc2, active compounds read low 0.938 | locus YLR370C, strain arc18, active compounds read low 0.981 | locus YLR384C, strain iki3, active compounds read low 0.961 | locus YML120C, strain ndi1, active compounds read low 0.981 | locus YMR058W, strain fet3, active compounds read low 0.984 | locus YMR125W, strain sto1, active compounds read low 0.963 | locus YMR129W, active compounds read low 0.973 | locus YMR205C, strain PFK2, active compounds read low 0.992 | locus YMR231W, strain pep5, active compounds read low 0.975 | locus YNL071W, strain lat1, active compounds read low 0.965 | locus YNL209W, strain ssb2, active compounds read low 0.984 | locus YNL248C, strain rpa49, active compounds read low 0.95 | locus YNL322C, strain KRE1 (second series), active compounds read low 0.949 | locus YNR049C, strain mso1, active compounds read low 0.983 | locus YOR001W, strain rrp6, active compounds read low 1 | locus YOR070C, strain gyp1, active compounds read low 0.98 | locus YOR080W, strain dia2, active compounds read low 0.94 | locus YOR083W, strain WHI5, active compounds read low 0.928 | locus YOR106W, strain vam3, active compounds read low 0.939 | locus YOR265W, strain rbl2, active compounds read low 0.976 | locus YOR270C, strain vph1, active compounds read low 0.936 | locus YOR290C, strain snf2, active compounds read low 0.969 | locus YPL051W, strain arl3, active compounds read low 0.972 | locus YPL078C, strain atp4, active compounds read low 0.97 | locus YPL106C, strain sse1, active compounds read low 0.949 | locus YPL240C, strain hsp82, active compounds read low 0.963
